This is an account of results in PubChem BioAssay (Tox21).

Structures are written as SMILES. Results filed as inconclusive are left out. Calls of active or inactive are those of the source. The call rests on the fitted dose curve; in most records, active means well fitted cell-killing curve with a large enough effect in the repeat runs; inconclusive means weak or mixed curves; inactive means no such curve, though single readings can be large or run the other way.

This test is described as follows: qHTS assay to identify small molecule agonists of the peroxisome proliferator-activated receptor delta (PPARd) signaling pathway - cell viability counter screen (AID 743211). Further: nearly all actives have a fitted effect of over 55% in size. The conditions noted are these: PPARd-bla HEK293H viability, CellTiter-Glo luminescence, 17 h; series mostly up to 62.6 µM. The text has this:
U.S. Tox21 Program National Center for Advancing Translational Sciences [NCATS] NIH Chemical Genomics Center [NCGC] U.S. Environmental Protection Agency [EPA] National Institutes of Environmental Health Sciences [NIEHS] National Toxicology Program [NTP] U.S. Food and Drug Administration [FDA] Tox21 Assay Overview: The peroxisome proliferator-activated receptors (PPARs) are lipid-activated transcription factors of the nuclear receptor superfamily with three distinct subtypes namely PPAR alpha, PPAR delta (PPARd) and PPAR gamma. All these subtypes heterodimerizes with Retinoid X receptor (RXR) and have different physiological functions. […] To identify the compounds that activate PPAR-delta signaling, GeneBLAzer PPAR delta UAS-bla HEK293H cell line (Invitrogen, Carlsbad, CA, USA) containing a beta-lactamase reporter gene under the control of an Upstream Activator Sequence (UAS) was used to screen the Tox21 compound library. The cytotoxicity of the Tox21 compound library against the PPARd-bla cell line was tested in parallel by measuring the cell viability using CellTiter-Glo assay (Promega, Madison, WI) in the same wells.
Tox21 Assay Protocol Summary: PPARd-bla cells were dispensed at 3000 cells/6uL/well in 1536-well black wall/clear bottom plates using a Multidrop Combi (Thermo Fisher Scientific, Waltham, MA) dispenser. After the assay plates were incubated at 37 C and 5% CO2 for 5 h, 23 nL of compounds dissolved in DMSO, positive controls or DMSO only was transferred to the assay plate by a Pintool station (Kalypsys, San Diego, CA). The assay plates were incubated at 37C for 17 h. After 1 uL of LiveBLAzerTM B/G FRET substrate was added using a Bioraptr Flying Reagent Dispenser (FRD) workstation (Beckman Coulter, Indianapolis, IN, USA), the plates were incubated at room temperature for 2 h, and fluorescence intensity was measured by an Envision plate reader (PerkinElmer, Shelton, CT). For cell viability readout that measures cytotoxicity, 3 ul/well of CellTiter-Glo reagent was added into the assay plates using a Bioraptr FRD. After 30 min incubation at room temperature, the luminescence intensity in the plates was measured using a ViewLux plate reader (PerkinElmer).
Regarding `c1ccc(Oc2ccccc2)cc1`, the compound was called inactive.
In the case of `Cc1ccc(S(=O)(=O)N=C=O)cc1` it was “inactive”; in that of `CC(=O)CC(C)(C)O`, “inactive”; in that of `O=C1C(c2[nH]c3ccccc3c2O)=Nc2ccccc21`, “inactive”.
Turning to `COc1ccc(OC)cc1`, the call was inactive.
In the case of `CCCCCCCCCCO` it was “inactive”; in that of `CCO[Si](CCC#N)(OCC)OCC`, “inactive”.
Turning to `COc1ccc(C)cc1N`, the outcome was inactive.
With `C=CC(C)CCCC(C)(C)O` (stereo not given), the result was inactive.
In the case of `CCCCCCCCCCCC(=O)OC`, the result was inactive.
In the case of `CC1(C)NC(=O)NC1=O`, the outcome was inactive.
`Cc1ccc2ncccc2c1`: the result was inactive.
In the case of `Clc1ccccn1` it was “inactive”.
For `CC(C)(C#N)c1cc(Cn2cncn2)cc(C(C)(C)C#N)c1`, the compound was called inactive.
Consider `CCCCCCCCCCCCCCCCO`, for which the call was inactive.
In the case of `O=C(O)c1ccc(S(=O)(=O)N(Cl)Cl)cc1` it was “inactive”; in that of `c1ccc2c(c1)Cc1ccccc1-2`, “inactive”.
In the case of `O=c1[nH]cnc2[nH]ncc12` it was “inactive”; in that of `Brc1ccc(Br)c(Br)c1`, “inactive”; in that of `NCCCCCCN`, “inactive”.
In the case of `CN/C(=C\[N+](=O)[O-])NCCSCc1csc(CN(C)C)n1` it was “inactive”; in that of `CN(C)c1ccc(Cc2ccc(N(C)C)cc2)cc1`, “inactive”; in that of `O=C(O)CCCCCCCCC(=O)O`, “inactive”.
As for `COc1cc(OC)c(C(=O)CCCN2CCCC2)c(OC)c1`, the compound was called inactive.
In the case of `CC(C)OC(=O)COc1ccc(Cl)cc1Cl` it was “inactive”; in that of `CCCCC(C=O)CC` (stereo not given), “inactive”.
In the case of `CC(=O)OCc1ccco1` it was “inactive”; in that of `CNC(=O)Oc1ccc2c(c1)[C@]1(C)CCN(C)[C@@H]1N2C`, “inactive”; in that of `COC(=O)c1cccnc1`, “inactive”.
On to `O=C(O)Cn1c(=O)n(Cc2ccc(Br)cc2F)c(=O)c2ccc(Cl)cc21`, for which the outcome was inactive.
Turning to `C=Cc1ccc(C)cc1`, the call was inactive.
`C=CC[N+](C)(C)CC=C`: the result was inactive.
In the case of `O=S(=O)(O)c1ccc(N=Nc2c(O)ccc3cc(S(=O)(=O)O)ccc23)cc1` it was “inactive”; in that of `COCCCN`, “inactive”; in that of `CCCCCCCCCCCCCCCC(=O)OC(C)C`, “inactive”.
With `CSc1ccc(Cl)cc1`, the result was inactive.
In the case of `Nc1nc(N)nc(-c2ccccc2)n1` it was “inactive”.
Consider `CC(=O)Oc1ccc(C)cc1`, for which the compound was classed as inactive.
In the case of `N[C@H](Cc1c[nH]c2ccccc12)C(=O)O` it was “inactive”; in that of `CCOC(=O)c1ccc(N)cc1`, “inactive”.
